We go through 69 compounds from ChEMBL document CHEMBL4513216, “Probing the Open Global Health Chemical Diversity Library for Multistage-Active Starting Points for Next-Generation Antimalarials” (ACS Infect Dis, 2020).

The whole screen tested about 68,000 compounds, of which about 2,700 (4%) showed an effect of 50% or more. The sample holds strong results, similar compounds and a random draw of the others, so the mix is not that of the screen.

For this test, the system named is Plasmodium berghei. Briefly: Screen against P. berghei liver stage (PbLuc), transformed with Luciferase, at 2uM. The conditions noted are these: tested at 2 uM. The class given is functional, HepG2.
For `CCNc1cc2c(nn1)CCN(C(=O)C1Cc3ccccc3S1)C2` (centres undefined), the INHIBITION is recorded as 27.6%. With `CC(C)NC(=O)Cn1cc(OCc2ccc(F)cc2)c(=O)cc1CO`, the INHIBITION was 14.65%. The value for `CN1CC(=O)N(c2ccsc2)CC12CCN(C(=O)c1ccc[nH]1)C2` (centres undefined) was 53.98%; that for `Cc1nn(C)c(N2CCOCC2)c1CNCc1ccc2c(c1)OCO2` was 18.01%.

Regarding `Cc1nc(C2CCCN(C(=O)c3c[nH]c(C(C)C)n3)C2)no1` (centres undefined), the INHIBITION is 13.3%. The figure for `O=C(N1CCOCC1)N1CCc2ncc(CN3CCCCC3)n2CC1` is 56.25%; for `O=C(C1CCCO1)N1CCC(n2cc(-c3ccsc3)nn2)CC1` (centres undefined) it is 7.67%. The figure for `O=C(NCCNc1cnccn1)N1CCCC1` is -12.31%; for `O=c1oc(-c2cccs2)nn1CC(O)c1ccc(F)cc1` (centres undefined) it is 29.61%. As for `Cc1nn(C)c(N(C)C)c1CNCCC(=O)NC1CCCCC1`, the INHIBITION was determined as 68.24%.

`Cn1ncc2c(=O)[nH]c(CN3CCCC3CC3CCCCC3)nc21` (centres undefined): the INHIBITION is -5.15%.

On to `c1ccc(CO[C@@H]2CO[C@@]3(CCN(Cc4ccccn4)C3)C2)nc1`, for which the INHIBITION was found to be 40.25%. As for `CC(c1cccc(F)c1)N1CCN(Cc2nccn2C)CC1` (centres undefined), the INHIBITION was 0.46%.

As to `COCc1cc(CC2(NC3CCCCC3)COC2)no1`, the INHIBITION is -9.98%. The figure for `COc1ccc(OC)c(-n2nnnc2SCC2CCCCO2)c1` (centres undefined) is -10.78%; for `Cc1cccc2nc(C(=O)N3CCCC[C@]4(C)NC(=O)CCC[C@H]34)cn12` it is 29.06%; for `Cc1ccc(C2CCCCCN2CCNS(C)(=O)=O)o1` (centres undefined) it is 48.21%. Take `O=C1CC(c2ccc(C(=O)O)cc2)c2ncn(-c3cccc(Cl)c3)c2N1` (centres undefined): the INHIBITION worked out at 53.61%. `NCC1CCCCN1C(=O)Cc1cccc(Cl)c1` (centres undefined): the INHIBITION was -22.89%.

`CNC(=O)c1nn(C)cc1NC(=O)C(C)n1ncc(Cl)c1C` (centres undefined): the INHIBITION is -11.07%.

Consider `CN1CC2(CNCCN(C(=O)Nc3ccccc3)C2)CC1=O` (centres undefined), for which the INHIBITION stood at 56.21%. The figure for `CCOc1cc(F)ccc1NC(=O)NCC(c1cnn(C)c1)N(C)C` (centres undefined) is -24.88%; for `CCc1noc(C2CCCCN2C(=O)c2ccc3c(c2)OCO3)n1` (centres undefined) it is 25.67%; for `NC(=O)c1ccc(-c2nc3c(c(=O)[nH]2)CCNC3)cc1` it is 41.78%. The figure for `CCc1[nH]c2c(CNC(=O)C3CNC(=O)C3)cc(C)cc2c1C` (centres undefined) is 53.05%; for `COCC(=O)N1C[C@@H]2CCCO[C@@H]2[C@H](N(C)Cc2ccco2)C1` it is -17.76%; for `O=C(NCc1nnc2n1CCCCC2)N(CC1CCOC1)C1CC1` (centres undefined) it is -1.21%. The value for `Cc1ccc(-c2cc(CNC(=O)N3CCC(O)CC3)on2)cc1` was -5.7%; that for `COCC1CN(c2ccc3c(Cl)ccnc3c2F)CCO1` (centres undefined) was -90.94%; that for `O=C(NCCN1CCCCC1=O)C1CCC(=O)N(C2CCCC2)C1` (centres undefined) was 54.29%. As for `COCCNC(=O)C1CN(Cc2csc(C)n2)Cc2ccnn2C1` (centres undefined), the INHIBITION is 47.54%. The value for `Cc1cn(CCn2ccnc2-c2sccc2C)nn1` was 59.08%; that for `O=C(c1cnccn1)N1C[C@@H](OCc2cccnc2)[C@H]2OCCC[C@H]21` was -39.95%; that for `CN(C)C(=O)c1ccn(-c2ccc3ccccn23)n1` was 6.35%. As to `O=C1NCC2(CCCN(Cc3cccnc3)C2)Oc2ccccc21` (centres undefined), the INHIBITION is listed as 24.06%.

Consider `Fc1cc(Cl)cnc1N1CCCC(c2nccn2Cc2ccncc2)C1` (centres undefined), for which the INHIBITION turned out to be 17.69%. Consider `O=S(=O)(C1CC1)N1C[C@H](Oc2ccccn2)[C@H]2OCCC[C@H]21`, for which the INHIBITION is 17.77%.

On to `CCOCC(O)CN1CCN(C(=O)c2cc(Cl)ccc2F)CC1` (centres undefined), for which the INHIBITION was found to be 15.08%. As to `COc1cc(C(C)=O)ccc1OC12CCCN(CC1)C2` (centres undefined), the INHIBITION is on record as -18.6%. Consider `Cc1nccc(C(=O)NC(CN2CCCC2=O)c2ccccc2)n1` (centres undefined), for which the INHIBITION was -45.82%. For `CC(C)NC(=O)Cn1cc(-c2ccccc2)cn1`, the INHIBITION is listed as -42.92%. In the case of `CC(C)C(C(=O)N1CCCN(c2cccnn2)CC1)n1cncn1` (centres undefined), the INHIBITION was determined as -0.6%. `CCCOc1ccc(CNC(=O)N2CCC(C(N)=O)C2)cc1` (centres undefined): the INHIBITION came to 76.69%.

On to `Cn1nnc2c1CCN(CC1CC1)C2COCC1CC1` (centres undefined), for which the INHIBITION is recorded as -10.89%. `CCCS(=O)(=O)N1CCC(n2nc(-c3cc(C)oc3C)ccc2=O)CC1`: the INHIBITION is given as -17.72%. In the case of `Cc1ncnc2c1CCN(C(=O)c1ccncc1F)CC2`, the INHIBITION was 6.81%. `CCS(=O)(=O)N1C[C@@H]2CN(Cc3cccs3)CCO[C@@H]2C1`: the INHIBITION is on record as -20.67%. With `Nc1nc(CN2CCCCC2Cn2cncn2)nc2ccccc12` (centres undefined), the INHIBITION is -42.37%. Regarding `COCC1(C(=O)N[C@H]2CN(c3noc(C)n3)C[C@@H]2C2CC2)CCC1`, the INHIBITION was found to be 21.28%. For the compound `CCc1nnc(CN(CC)C(=O)C2CC(=O)N(CC)C2)o1` (centres undefined), the INHIBITION worked out at 6.84%. For the compound `CN(C)CCOCC1CN(Cc2cccs2)Cc2ccnn2C1` (centres undefined), the INHIBITION is recorded as -85.93%. As to `OCCOc1ccc(NCc2cccc3cccnc23)cn1`, the INHIBITION is listed as 67.44%. As for `CN(Cc1cn2c(n1)CN(Cc1ccc(F)cc1)CC2)Cc1ccco1`, the INHIBITION is given as 9.98%. With `CN(C(=O)COCc1ccccc1)C1CCN(CC2CCOC2)CC1` (centres undefined), the INHIBITION is recorded as -11.88%. The figure for `COc1c(C(=O)NCc2cccnc2)nnn1Cc1ccc(C)cc1` is -19.47%; for `CCN(C(=O)Nc1cccnc1OC)C1CC1` it is -14.3%; for `Cn1nccc1C(=O)Nc1cc(C(F)(F)F)c[nH]c1=O` it is -27.71%. Regarding `Cc1ccc2nc(C)cc(C(=O)NC(C)c3nnn[nH]3)c2c1` (centres undefined), the INHIBITION came out at -67.78%.

For `CC(=O)c1cc(CC(=O)N2CCN(CCOc3ccccc3)CC2)cs1`, the INHIBITION was found to be -18.33%.

Consider `COC(=O)c1cccc(C(=O)N(C)Cc2ccsc2)c1`, for which the INHIBITION was -21.49%. On to `O=C([C@H]1C[C@H]2OCC[C@H]2N(C(=O)c2ccncc2)C1)N1CCCCO1`, for which the INHIBITION is listed as -34.26%. For `CN(C(=O)c1ccc[nH]1)C1CCC(NC(=O)OC(C)(C)C)CC1` (centres undefined), the INHIBITION turned out to be 48.21%. For the compound `O=C1C[C@@H]2CC[C@H](CN1)N2C(=O)CCCc1ccc(Cl)cc1`, the INHIBITION is recorded as -29.06%. On to `O=C(c1n[nH]c(=O)c2ccccc12)N1CCC(O)(CN2CCOCC2)C1` (centres undefined), for which the INHIBITION is given as -28.4%. `CC(C)CC(O)C1CCN(C(=O)c2ccc(C(C)C)[nH]c2=O)CC1` (centres undefined): the INHIBITION was found to be -25.72%. As for `CN(C)CCN1CC(C(=O)NCc2cn3cccnc3n2)CC1=O` (centres undefined), the INHIBITION is recorded as 11.37%. In the case of `CCN(CC)[C@@H]1CN(Cc2nccn2C)[C@@H]2CCCO[C@H]12`, the INHIBITION was -3.53%. For `Cc1cccc(Cn2cc(C)c(N)n2)c1`, the INHIBITION was 62.99%. As to `O=C(C1CCCCN1Cc1nc(-c2ccco2)no1)N1CCCC1` (centres undefined), the INHIBITION is listed as -113.33%.
